Results: PubChem BioAssay (NCATS)
Inconclusive results are not listed. Where a call stands in place of a potency, no number is given. Active and inactive are the calls of the source. The call rests on the fitted dose curve; in most records, active means well fitted curve in the direction sought with a large enough effect; inconclusive means small, poorly fitted or top-dose-only effect, or another doubt; inactive means no such curve, though single readings can be large; an effect the other way counts as inactive or inconclusive.

Assays:
[1] = Quantitative High-Throughput drug screen in 47 multiple myeloma cell lines against the NCATS MIPE library collection: FR4_PLB cell viability assay (AID 1918924; further: nearly all actives have a fitted effect of over 35% in size; further: potency means the concentration at half of the fitted maximal effect)
Procedure, shortened: (§1)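 Luminescent ATP measurement with CellTiter-Glo gives viability, scaled between DMSO-only wells (100%) and media-only wells (0%). Cells, 500 per well, faced library compounds for 48 hours at 37C.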

[2] = Quantitative High-Throughput drug screen in 47 multiple myeloma cell lines against the NCATS MIPE library collection: EJM_DSMZ cell viability assay (AID 1918926; further: nearly all actives have a fitted effect of over 30% in size; further: potency means the concentration at half of the fitted maximal effect)
Procedure, shortened: as §1

[3] = Quantitative High-Throughput drug screen in 47 multiple myeloma cell lines against the NCATS MIPE library collection: AMO1_DSMZ cell viability assay (AID 1918927; further: nearly all actives have a fitted effect of over 30% in size; further: potency means the concentration at half of the fitted maximal effect)
Procedure, shortened: as §1

[4] = Quantitative High-Throughput drug screen in 47 multiple myeloma cell lines against the NCATS MIPE library collection: ARP1_JJKsccF8 cell viability assay (AID 1918928; further: nearly all actives have a fitted effect of over 40% in size; further: potency means the concentration at half of the fitted maximal effect)
Procedure, shortened: (§2)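 Luminescence from CellTiter-Glo, taken after 5 min at room temperature, reports cellular ATP as viability. Cells (500 per well) had been treated 48 h at 37 °C with MIPE 4.0 compounds, scaled between DMSO and medium-only controls.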

[5] = Quantitative High-Throughput drug screen in 47 multiple myeloma cell lines against the NCATS MIPE library collection: ARD_JJKsccE7 cell viability assay (AID 1918929; further: potency means the concentration at half of the fitted maximal effect)
Procedure, shortened: as §1

[6] = Quantitative High-Throughput drug screen in 47 multiple myeloma cell lines against the NCATS MIPE library collection: Karpas620_DSMZ cell viability assay (AID 1918959); further: nearly all actives have a fitted effect of over 30% in size; further: potency means the concentration at half of the fitted maximal effect
Procedure, shortened: as §1

[7] = Quantitative High-Throughput drug screen in 47 multiple myeloma cell lines against the NCATS MIPE library collection: KMM1_JCRB cell viability assay (AID 1918960); further: nearly all actives have a fitted effect of over 30% in size; further: potency means the concentration at half of the fitted maximal effect
Procedure, shortened: as §2

[8] = Quantitative High-Throughput drug screen in 47 multiple myeloma cell lines against the NCATS MIPE library collection: JIM3_ECACC cell viability assay (AID 1918963; further: nearly all actives have a fitted effect of over 35% in size; further: potency means the concentration at half of the fitted maximal effect)
Procedure, shortened: as §1

[9] = Quantitative High-Throughput drug screen in 47 multiple myeloma cell lines against the NCATS MIPE library collection: INA6_PLB cell viability assay (AID 1918965; further: nearly all actives have a fitted effect of over 55% in size; further: potency means the concentration at half of the fitted maximal effect)
Procedure, shortened: (§3)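 Steps: seed 500 cells per well; pin-transfer MIPE 4.0 library; incubate 48 h at 37C, 5% CO2, humidified; add CellTiter-Glo, 5 min room temperature; read luminescence.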

[10] = Quantitative High-Throughput drug screen in 47 multiple myeloma cell lines against the NCATS MIPE library collection: H1112_PLB cell viability assay (AID 1918967; further: nearly all actives have a fitted effect of over 30% in size; further: potency means the concentration at half of the fitted maximal effect)
Procedure, shortened: as §1

[11] = target: Glutathione peroxidase 1 (Homo sapiens) (UniProt P07203); assay: Primary qHTS Assay for Inhibitors of Recombinant Selenoprotein Glutathione Peroxidase 1 (GPX1) (AID 1845191); further: nearly all actives have a fitted effect of over 65% in size; further: potency means the concentration at half of the fitted maximal effect
Glutathione peroxidase 1 (Homo sapiens), sequence (P07203 whole entry, looked up): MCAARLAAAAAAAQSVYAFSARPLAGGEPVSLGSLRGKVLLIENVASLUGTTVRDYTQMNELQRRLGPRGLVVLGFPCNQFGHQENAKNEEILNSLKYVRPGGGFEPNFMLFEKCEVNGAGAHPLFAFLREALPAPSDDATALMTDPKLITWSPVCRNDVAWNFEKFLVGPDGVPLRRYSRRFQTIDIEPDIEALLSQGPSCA
Procedure, shortened: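 10 nM GPX1 + cpd, 30 min RT; start w/ 1 mM GSH, 0.5 mM cumene hydroperoxide, 0.5 mM NADPH, 100 nM GR, 0.01% BSA; buffer 50 mM Tris-HCl pH 7.5, 2 mM EDTA, 150 mM NaCl; Fl 340/450, 0 & 15 min.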

[12] = target: Phospholipid hydroperoxide glutathione peroxidase GPX4 (Homo sapiens) (UniProt P36969); assay: Primary qHTS Assay for Inhibitors of Recombinant Selenoprotein Glutathione Peroxidase 4 (GPX4) (AID 1845192); further: nearly all actives have a fitted effect of over 65% in size; further: potency means the concentration at half of the fitted maximal effect
Phospholipid hydroperoxide glutathione peroxidase GPX4 (Homo sapiens), sequence (P36969 whole entry, looked up): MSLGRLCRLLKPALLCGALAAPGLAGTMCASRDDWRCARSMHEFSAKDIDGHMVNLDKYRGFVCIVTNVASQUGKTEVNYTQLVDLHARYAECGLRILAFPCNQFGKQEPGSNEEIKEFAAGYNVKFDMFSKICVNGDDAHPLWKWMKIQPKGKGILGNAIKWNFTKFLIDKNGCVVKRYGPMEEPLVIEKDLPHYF
Procedure, shortened: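 NADPH consumption, followed by fluorescence at 340/450 nm between 0 and 15 min, reports GPX4 activity via coupled glutathione reductase (100 nM). Enzyme 200 nM was pre-exposed to compound 30 min; 0.5 mM cumene hydroperoxide and 1 mM GSH served as substrates.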

[13] = Quantitative High-Throughput drug screen in 47 multiple myeloma cell lines against the NCATS MIPE library collection: JJN3_DSMZ cell viability assay (AID 1918966; further: nearly all actives have a fitted effect of over 50% in size; further: potency means the concentration at half of the fitted maximal effect)
Procedure, shortened: as §1

[14] = Quantitative High-Throughput drug screen in 47 multiple myeloma cell lines against the NCATS MIPE library collection: Karpas417_ECACC cell viability assay (AID 1918961); conditions: Karpas417 myeloma viability, CellTiter-Glo ATP luminescence, 48 h; viability (% of DMSO): at 45.8 µM (top of the series); further: potency means the concentration at half of the fitted maximal effect
Procedure, shortened: as §3

[15] = target: Luciferin 4-monooxygenase (Photinus pyralis) (UniProt P08659); assay: Primary firefly luciferase (FLuc) qHTS assay for identification of artifact compounds. (AID 1845220); conditions: outcome: dose series up to 54.1 µM; further: nearly all actives have a fitted effect of over 60% in size
Procedure, shortened: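 Compounds sat 15 min at room temperature with 10 uM luciferin and 10 uM ATP (pH 7.6 Tris acetate). Firefly luciferase (10 nM final) was then added, and luminescence was read 5 min later. Data normalized to no-enzyme and DMSO controls were Hill-fitted.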

[16] = system: Nanoluciferase (engineered Oplophorus gracilirostris luciferase); assay: Primary Nanoluciferase (NLuc) qHTS assay for identification of artifact compounds. (AID 1845222)
Procedure, shortened: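 Luminescence from secreted NLuc (filtered, 1:55-diluted S16 cell medium) read 5 min after Nano-Glo substrate; compounds preincubated 15 min, RT. Hill fits of inhibition normalized to DMSO and no-enzyme.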

[17] = Primary redox qHTS assay for identification of artifact compounds. (AID 1845223)
Procedure, shortened: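 Amplex Red (25 uM) and HRP (250 mU/mL) in HBSS, with compounds for 15 min, then 250 uM DTT for 30 min, room temperature, dark. Fluorescence 525/598 nm read; normalized to DMSO and 10 uM DA3003; Hill fit.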

[18] = Primary fluorescence-based thiol-reactive (MSTI) qHTS assay for identification of artifact compounds. (AID 1845221);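 further: thiol-reactive compounds lower the probe fluorescence signal; nearly all actives have a fitted effect of over 65% in size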
Procedure, shortened: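 Probe: MSTI 4 uM, PBS pH 7.4, 2% DMSO. Incubation 1 h, RT, light-protected. Readout fluorescence 525/598 nm.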

Row | Structure (SMILES) | Potency [1] | Potency [2] | Potency [3] | Potency [4] | Potency [5] | Potency [6] | Potency [7] | Potency [8] | Potency [9] | Potency [10] | Potency [11] | Potency [12] | Potency [13] | Potency [14] | outcome [15] | outcome [16] | outcome [17] | outcome [18]
1 | CC1=C2C[C@@H]3[C@@H](CC=C4C[C@@H](O)CC[C@@]43C)[C@@H]2CC[C@]12O[C@H]1C[C@H](C)CN[C@H]1[C@H]2C | 10.5 µM (active) | 8.33 µM (active) | inactive | inactive | inactive | inactive | inactive | inactive | inactive | inactive |  |  |  |  |  |  |  | 
2 | CN1CCN(C(=O)O[C@H]2c3nccnc3C(=O)N2c2ccc(Cl)cn2)CC1 | inactive | inactive | inactive |  |  | inactive | inactive | inactive | inactive | inactive | inactive | inactive |  |  |  |  |  | 
3 | COc1ccc2c(c1OC)CN1CCc3cc4c(cc3C1C2)OCO4 (stereo not given) |  | 20.9 µM (active) |  |  |  |  |  | 16.6 µM (active) | 18.7 µM (active) | inactive | inactive |  | 16.6 µM (active) |  |  |  |  | 
4 | CC(C)(C)CC(C)(C)c1ccc(O)cc1 |  |  |  |  |  |  |  |  |  |  | inactive | inactive |  |  |  |  |  | 
5 | N[C@@H](Cc1ccc(N(CCCl)CCCl)cc1)C(=O)O | 20.9 µM (active) | 14.8 µM (active) | 18.7 µM (active) | 16.6 µM (active) | 18.7 µM (active) | 10.5 µM (active) | 13.2 µM (active) | 16.6 µM (active) | 1.32 µM (active) | 6.62 µM (active) | inactive | inactive | 11.8 µM (active) | 2.96 µM (active) |  |  |  | 
6 | CNC(=O)N1N=C(c2ccc(N)cc2)c2cc3c(cc2CC1C)OCO3 (stereo not given) |  | 11.8 µM (active) | 1.87 µM (active) |  | 2.35 µM (active) |  |  | 4.69 µM (active) | 1.18 µM (active) | inactive | inactive | inactive | 1.32 µM (active) | 1.87 µM (active) | inactive | inactive | inactive | 
7 | C#CCN(C)[C@H](C)Cc1ccccc1 | inactive |  |  | inactive | inactive | inactive |  | inactive |  | inactive | inactive | inactive | 8.33 µM (active) |  |  |  |  | 
8 | CN(C)CCN(C)CCc1ccc(Cl)c(Cl)c1 | inactive | inactive | 20.9 µM (active) | inactive | inactive | inactive | inactive | inactive | inactive | inactive | inactive | inactive | inactive |  |  |  |  | 
9 | COC[C@H]1OC(=O)c2coc3c2[C@@]1(C)C1=C(C3=O)C2CCC(=O)[C@@]2(C)C[C@H]1OC(C)=O (stereo not given in full) | 11.8 µM (active) |  | 8.33 µM (active) | 1.48 µM (active) | 14.8 µM (active) | 4.69 µM (active) | 7.43 µM (active) | 4.69 µM (active) | 2.35 µM (active) | 2.64 µM (active) | inactive | inactive | 10.5 µM (active) |  | inactive | inactive |  | 
10 | O=C1CC[C@@]2(O)[C@H]3Cc4ccc(O)c5c4[C@@]2(CCN3CC2CC2)[C@H]1O5 | inactive |  |  | inactive | inactive | inactive | inactive | inactive | 8.33 µM (active) | inactive | inactive | inactive |  | inactive |  |  |  | 
11 | CN(C)CCc1ccc(O)cc1 | inactive |  | inactive |  | inactive | inactive | inactive | inactive |  | inactive |  |  |  | inactive |  |  |  | 
12 | COC[C@@H](NC(C)=O)C(=O)NCc1ccccc1 | inactive | inactive | inactive |  | inactive | inactive | inactive | inactive |  | inactive | inactive | inactive | inactive |  |  |  |  | 
13 | CC(C)CC(N(C)C)C1(c2ccc(Cl)cc2)CCC1 (stereo not given) |  |  | inactive | inactive | inactive | inactive | inactive | inactive |  | 5.26 µM (active) | inactive | inactive | inactive |  |  |  |  | 
14 | C[C@@H]1[C@@H](C(=O)C[C@H]2O[C@@H]3O[C@]4(C)CC[C@@H]5[C@H](C)CC[C@@H]([C@H]2C)[C@@]35OO4)O[C@@H]2O[C@]3(C)CC[C@H]4[C@H](C)CC[C@@H]1[C@@]24OO3 |  |  | 0.0833 µM (active) | 0.132 µM (active) | 0.148 µM (active) | 0.0418 µM (active) | 0.0469 µM (active) | 0.187 µM (active) | 0.264 µM (active) | 0.469 µM (active) |  |  | 0.296 µM (active) |  |  |  |  | 
15 | C[C@H]1O[C@@H](O[C@H]2[C@@H](O)C[C@H](O[C@H]3[C@@H](O)C[C@H](O[C@H]4CC[C@@]5(C)[C@H](CC[C@@H]6[C@@H]5CC[C@]5(C)[C@@H](C7=CC(=O)OC7)CC[C@]65O)C4)O[C@@H]3C)O[C@@H]2C)C[C@H](O)[C@@H]1O |  |  |  |  |  |  |  |  |  |  | inactive | inactive |  |  | inactive | inactive | inactive | inactive
16 | CNC(=O)c1ccc(N2C(=S)N(c3ccc(C#N)c(C(F)(F)F)c3)C(=O)C23CCC3)cc1F | inactive | 1.48 µM (active) | 2.64 µM (active) | inactive | 16.6 µM (active) | 18.7 µM (active) | 16.6 µM (active) | 23.5 µM (active) | 16.6 µM (active) | 3.72 µM (active) | inactive | inactive |  |  | inactive | inactive | inactive | inactive
17 | O=C(O)C(=O)c1cn(Cc2ccccc2)c2ccc(-c3ccc(OC(F)(F)F)cc3)cc12 | inactive | inactive | inactive | inactive | inactive | inactive | inactive | 18.7 µM (active) |  | 14.8 µM (active) | inactive | 9.04 µM (active) |  |  | inactive | inactive | inactive | inactive
18 | C=C(C)[C@H]1Cc2c(ccc3c2O[C@@H]2COc4cc(OC)c(OC)cc4[C@@H]2C3=O)O1 | 0.935 µM (active) | 4.69 µM (active) | 0.469 µM (active) | 0.526 µM (active) | 0.332 µM (active) | 0.296 µM (active) | 0.235 µM (active) | 0.935 µM (active) | 0.118 µM (active) | 0.132 µM (active) | inactive | inactive | 7.43 µM (active) |  |  |  |  | 
19 | C[C@@H]1[C@@H](CC(C[C@H]2O[C@@H]3O[C@]4(C)CC[C@@H]5[C@H](C)CC[C@@H]([C@H]2C)[C@@]35OO4)C[S+](=O)([O-])c2ccc(COC(=O)N(C)C)cc2)O[C@@H]2O[C@]3(C)CC[C@H]4[C@H](C)CC[C@@H]1[C@@]24OO3 (stereo not given in full) | 0.209 µM (active) | 0.187 µM (active) | 0.118 µM (active) | 0.0935 µM (active) | 0.118 µM (active) | 0.0418 µM (active) | 0.105 µM (active) | 0.264 µM (active) | 0.235 µM (active) | 0.209 µM (active) |  |  | 0.148 µM (active) | 0.132 µM (active) |  |  |  | 
20 | N#CC(C#N)=Cc1ccc(O)c(O)c1 |  |  |  |  |  |  |  |  |  |  | inactive | inactive |  |  |  |  |  | 
21 | Cc1cc(SCc2sc(-c3ccc(C(F)(F)F)c(F)c3)nc2C)ccc1OCC(=O)O | inactive | inactive |  |  |  |  |  | 20.9 µM (active) |  | 20.9 µM (active) | 12.8 µM (active) | inactive | inactive |  |  | inactive |  | inactive
22 | Cn1cc(C2=C(c3cn(C4CCN(Cc5ccccn5)CC4)c4ccccc34)C(=O)NC2=O)c2ccccc21 | 16.6 µM (active) | 11.8 µM (active) | 0.935 µM (active) |  | 9.35 µM (active) | 5.9 µM (active) | 4.18 µM (active) | 8.33 µM (active) | 4.69 µM (active) | 10.5 µM (active) | inactive | inactive | 14.8 µM (active) |  |  |  |  | 
